These results are taken from PubChem BioAssay AID540276 (National Center for Advancing Translational Sciences (NCATS), 2011).

Where “and” joins values, the source holds several entries; their conditions need not be identical. Equal values may be shown once. Out of some 300,000 compounds screened, about 5,400 (1.8%) were called active. Roughly 28% stayed inconclusive and do not appear here. The call rests on the fitted dose curve; tested in HEK293 cells. Many of the other results were omitted from the sample, so actives are more common in it than they were. Some structures have more than one record in an assay (separate samples or runs), and their calls can disagree.
On the % scale 0 is the no-effect control and ±100 the full control effect; potency means the concentration at half of the fitted maximal effect.

The assay can be described thus: qHTS for inhibitors of binding or entry into cells for Marburg Virus. The note with it: Marburg virus pseudotyped entry inhibition, cell reporter; series mostly up to 37.8 µM; activity change, negative = inhibition: at the top concentration.
Take `CC(C)C(=O)OCC(=O)Nc1ccc2c(c1)CCC2`: the “activity change, negative = inhibition” value was -11% [at 46.1 µM] (inactive).

Turning to `Cc1ccc(NC(=O)COc2coc(CN3CCc4ccccc4C3)cc2=O)cc1Cl`, the “activity change, negative = inhibition” value is 13.1% (inactive). In the case of `CCN1/C(=C/c2ccc3ccc(C)cc3[n+]2CC)Sc2ccccc21`, the Potency was 5.01 µM (active). In the case of `O=C1CC(c2ccccc2)C(=O)N2C(=O)CC(c3ccccc3)C(=O)N12` (stereo not given), the “activity change, negative = inhibition” value was 1.53% [at 46.1 µM] (inactive). As for `CCOC(=O)C1CCN(C(=O)CN2C(=O)c3cccnc3Oc3ccc(C)cc32)CC1`, the “activity change, negative = inhibition” value is 17.4% [at 46.1 µM] (inactive). As for `O=C(NCC(=O)N1CCN(c2ncc(C(F)(F)F)cc2Cl)CC1)c1ccc(Br)o1`, the “activity change, negative = inhibition” value is -29.7% (inactive).

Take `COc1ccc(-c2ccc(Nc3ccc(S(=O)(=O)N4CCCC4)cc3)nn2)cc1OC`: the Potency is 14.6 µM (active). For the compound `CCOC(=O)N1CCN(C(=O)C2CCCN(c3ncnc4c3sc3cccc(F)c34)C2)CC1` (stereo not given), the Potency result is “inactive”. For the compound `Cc1nn(-c2ccccc2)c(C)c1NC(=O)COc1ccc(Cl)cc1Cl`, the Potency is 11.6 µM (active). Take `O=C(C/C(=N\O)c1ccccc1O)C(F)F`: the “activity change, negative = inhibition” value was 1.48% (inactive). Regarding `CC(CN1CCCCC1)c1ccccc1` (stereo not given), the “activity change, negative = inhibition” value was 13.2% (inactive).

Consider `Cc1cc(-c2n[nH]c(=S)n2/N=C/C(Br)=C/c2ccccc2)n[nH]1`, for which the Potency was 10 µM (active). In the case of `CCOCCCN1C(=O)C2C(C(=O)Nc3ccc(OCC)cc3)C3C=CC2(O3)C1C(=O)NC1CCCCC1` (stereo not given), the “activity change, negative = inhibition” value is -0.0854% [at 46.1 µM] (inactive). Turning to `COCCN1C(=O)N(c2ccc(Cl)cc2)C(=O)C1CC(=O)Nc1cc(OC)cc(OC)c1` (stereo not given), the “activity change, negative = inhibition” value was -6.26% (inactive).

As for `CC(=O)c1cc2c(cc1NC(=O)CN1CCCCCC1)OCO2`, the “activity change, negative = inhibition” value is -27.1% [at 46.1 µM] (inactive).

Regarding `Oc1ccc(-n2nnnc2SCc2c(F)cccc2Cl)cc1`, the “activity change, negative = inhibition” value is -9.4% [at 46.1 µM] (inactive). Take `COc1cc(CC(=O)Nc2nc(-c3ccc(F)c(F)c3)cs2)cc(OC)c1OC`: the Potency is 7.94 µM (active).

In the case of `COc1ccccc1-n1c(=S)[nH]c2c(sc(=S)n2-c2ccc(C)cc2C)c1=O`, the “activity change, negative = inhibition” value is -1.23% [at 46.1 µM] (inactive). As to `COc1ccccc1OCCNCC(O)COc1cccc2[nH]c3ccccc3c12` (stereo not given), the Potency was 11.6 µM (active). With `Cn1c(CCNS(=O)(=O)c2ccc(F)cc2)nnc1SCc1cccnc1`, the “activity change, negative = inhibition” value is -1.17% [at 46.1 µM] (inactive). As to `COc1cccc(/C=N\NC(=O)C2=NNC(=O)C2C)c1O` (stereo not given), the “activity change, negative = inhibition” value was -25.7% (inactive). For the compound `CC[C@]1(O)C(=O)OCc2c1cc1n(c2=O)Cc2cc3ccccc3nc2-1`, the Potency is 0.0251 µM (active). As for `Cc1ccc(NC(=O)CCCNC(=O)c2ccc(Cl)cc2)cc1S(=O)(=O)N1CCCCC1`, the “activity change, negative = inhibition” value is -11% (inactive). Consider `COc1cc(-c2noc(C3CCCN(S(=O)(=O)c4cccc(Cl)c4)C3)n2)cc(OC)c1OC` (stereo not given), for which the Potency entry is “inactive and 9.2 µM (active)”. With `N=c1oc2ccccc2cc1C(=O)NCc1ccccc1`, the “activity change, negative = inhibition” value is 6.37% (inactive). With `CCC(C)C(=O)Nc1ccccc1N1CCN(c2ccc(F)cc2)CC1` (stereo not given), the Potency is 12.6 µM (active).

Take `Cc1cccc(-n2c(SCC(N)=O)nc3c(c2=O)C2(CCCCC2)Cc2ccccc2-3)c1`: the Potency is 4.47 µM (active). Regarding `NNC(=O)c1ccc(Cl)cc1Cl`, the “activity change, negative = inhibition” value is 5.31% (inactive). With `C/C(=N\NC(=O)Cc1ccc(Br)cc1)c1cccnc1`, the “activity change, negative = inhibition” value was 7.54% [at 46.1 µM] (inactive).

Take `COCCCn1c(SCC(=O)Nc2ccccc2)nnc1-c1ccncc1`: the “activity change, negative = inhibition” value was -0.876% [at 46.1 µM] (inactive). The same measure, in the same setting: for `CCC(=O)N(Cc1cc2cc(OC)ccc2[nH]c1=O)c1ccccc1C` the value was -17.6% [at 46.1 µM] (inactive).

Consider `Cc1c(C)n2c(SCC(=O)NC3CCCC3)nnc2[nH]c1=O`, for which the “activity change, negative = inhibition” value is 22.3% [at 46.1 µM] (inactive). `CC(C)c1nc(NC[C@H]2CCCO2)c(C#N)c2c1COC(C)(C)C2`: the “activity change, negative = inhibition” value is -28.1% (inactive). In the case of `CCCCn1c(N)c(N(CCC(C)C)C(=O)CC2OC(=O)c3ccccc32)c(=O)[nH]c1=O` (stereo not given), the “activity change, negative = inhibition” value is 18% (inactive).

Consider `COc1cccc(/C=N/Nc2cc(C)nc(-c3ccccc3O)n2)c1O`, for which the Potency was 5.62 µM (active). As to `CC1CCCCC1NC(=O)/C(C#N)=C/C=C/c1ccccc1[N+](=O)[O-]` (stereo not given), the Potency is 2.82 µM (active).

As to `COC(=O)CN(C(=S)Nc1ccc(Cl)cc1)C1CC(=O)N(c2ccc(OC)cc2)C1=O` (stereo not given), the “activity change, negative = inhibition” value was 13.8% (inactive). Consider `COc1ccc(S(=O)(=O)N2CCN(CC(=O)N3CCOCC3)CC2)cc1OC`, for which the “activity change, negative = inhibition” value is -5.82% (inactive). For the compound `CC(=O)Nc1ccc(S(=O)(=O)Nc2cc(C)cn(Cc3ccc(C)cc3)c2=O)cc1`, the “activity change, negative = inhibition” value is -2.78% [at 46.1 µM] (inactive). Regarding `CC(C)NC(=O)c1ccc(Cl)cc1Cl`, the “activity change, negative = inhibition” value is 6.98% (inactive).

Regarding `CCN1CCN(Cc2c(O)ccc3oc(C)c(C(=O)Nc4ccc(C)cc4C)c23)CC1`, the “activity change, negative = inhibition” value was 10.7% [at 46.1 µM] (inactive). As for `O=C(Nc1c2c(nc3ccccc13)CCCC2)c1ccccc1Br`, the “activity change, negative = inhibition” value is -4.15% [at 46.1 µM] (inactive).

In the case of `COc1ccc(-c2nn(-c3ccccc3)cc2/C=C\C(=O)N2CCOCC2)cc1[N+](=O)[O-]`, the “activity change, negative = inhibition” value was 15.3% [at 46.1 µM] (inactive).

Consider `CC(C)Cn1c(=O)c2ccccc2n2c(CCC(=O)NCc3ccccn3)nnc12`, for which the “activity change, negative = inhibition” value was 22.8% [at 46.1 µM] (inactive). For the compound `CCOc1ccc(C(C)=O)cc1COC(=O)CNC(=O)c1cccs1`, the “activity change, negative = inhibition” value is 19.3% (inactive). Consider `Cc1cccc(N2C(=O)C[C@@H](N3CCN(Cc4ccc(Cl)cc4)CC3)C2=O)c1`, for which the “activity change, negative = inhibition” value is -3.25% (inactive). As for `Cc1cc(F)ccc1NC(=S)NCCc1ccccc1`, the “activity change, negative = inhibition” value was 6.16% [at 46.1 µM] (inactive). For the compound `COc1cccc(C(=O)N2CCCC(CCC(=O)NCc3ccc(F)c(F)c3)C2)c1` (stereo not given), the “activity change, negative = inhibition” value is -21.9% (inactive).

As to `COc1ccc(C2(c3ccc(OC)cc3)NC(=O)N(CC(=O)Nc3cc(C)on3)C2=O)cc1`, the “activity change, negative = inhibition” value was -25.4% [at 46.1 µM] (inactive). As for `COc1ccc(S(=O)(=O)Nc2ccc(S(=O)(=O)N3CCCCC3)cc2)cc1OC`, the “activity change, negative = inhibition” value was -2.04% (inactive).
